# Laboratory results published in PubChem BioAssay AID624059 (National Center for Advancing Translational Sciences (NCATS), 2012).
# Values without a mark were called inactive. Active and inactive are the calls of the source. Calls follow the shape of the dose curve; as a rule, active = well fitted curve in the direction sought with a large enough effect; inactive = no such curve, though single readings can be large or run the other way.
# Experiment: qHTS for Inhibitors of Mutant Isocitrate Dehydrogenase 1 (IDH1): U87 Cytotoxicity Assay for Probe SAR
# Conditions: U87MG-IDH1 R132H viability, CellTiter-Glo luminescence, 72 h; series mostly up to 22.1 µM; activity change, negative = cytotoxicity: at the top concentration
# From the text: Malignant glioblastomas (WHO grade IV), including primary and secondary glioblastomas, are among the most lethal with a median survival of one year, and unfortunately they are also the most prevalent type of brain tumors. By and large the standard of care of gliomas remains the use of the oral alkylating agent temozolomide and radiotherapy following surgical tumor resection. There is an urgent unmet medical need for novel therapeutics for gliomas. IDH mutations occur in up to 70% of grade II-IV secondary glioblastomas, and IDH1 R132H is the most prevalent mutation. […] Wild-type (WT) IDH1 catalyzes the conversion of isocitrate to -ketoglutarate with the concomitant reduction of NADP+ to NADPH. In contrast, IDH1 R132H catalyzes the conversion of alpha-ketoglutarate to 2-hydroxyglutarate (2-HG) with the concomitant oxidation of NADPH to NADP+ [5]. Recently, a second significant advancement for the field was the finding that IDH is an oncogene, and that its metabolic product 2-HG may contribute to the pathogenesis of IDH-mutated cancers. […] Although this link to cancer is tantalizing, the direct evidence of how 2-HG drives pathogenesis of gliomas and AML remains a subject of further research. The goal of this cell assay is to identify whether the small-molecule inhibitors of IDH1 R132H are cytotoxic in U87MG-IDH1 R132H cells. Compounds were screened as concentration-titration series that ranged from 50 microM to 14 nM. NIH Molecular Libraries Probe Production Network [MLPCN] NIH Chemical Genomics Center [NCGC] MLSCN Grant: R03 DA032129 PI Name: Dr. Lenny Dang
# Cells were dispensed into 96-well black solid bottom plates at 2500 cells/well (RPMI medium with 10% FBS). The plates were incubated overnight at 37 °C and 5% CO2. The media was aspirated off and fresh media (RPMI and 10% FBS) with compounds in 7-point dose response was added. The plates were incubated for 48 hours at 37 °C and 5% CO2. From each well 100 microL was removed and used for LC-MS analysis to quantitate the amount of 2-HG product. The remaining cells/media were incubated for 24 additional hours at which point 100 uL of Cell Titer Glo (Promega) was added. The plates were shaken for 10 minutes and then incubated at room temperature for 20 minutes. The luminescence was read on the ViewLux in end-point mode (0.5 sec). Concentration-response curves were fitted to the signals arising from the resulting selective ion monitoring. The concentration-response curves were then classified based on curve quality (r2), response magnitude and degree of measured activity, and compounds were subsequently categorized based on their curve class. […] Keywords: Isocitrate dehydrogenase, IDH1, IDH1 R132H, 2-HG, 2-hydroxyglutarate, AML, glioma, MLSMR, MLPCN, NIH Roadmap, qHTS, NCGC
SMILES,"activity change, negative = cytotoxicity",Potency
COc1ccc(N(C(=O)C2COc3ccccc3O2)C(C(=O)NC2CCCCC2)c2ccccc2)cc1OC (stereo not drawn),-23.5% [at 30 µM],
Cc1ccccc1C(C(=O)NC1CCCC1)N(C(=O)Cn1cnc2ccccc21)c1cccc(F)c1 (stereo not drawn),18.6%,
COc1cccc(C(C(=O)NC2CCCCC2)N(C(=O)c2cccs2)c2ccc3c(c2)OCO3)c1 (stereo not drawn),-30.4% [at 30 µM],
Cc1ccccc1C(C(=O)NC1CCCCC1)N(C(=O)CNS(=O)(=O)c1ccccc1)c1cccc(F)c1 (stereo not drawn),,10.1 µM (active)
COc1ccc(N(C(=O)Cn2cnc3ccccc32)C(C(=O)NC2CCCCC2)c2ccccc2)cc1 (stereo not drawn),-6.32% [at 30 µM],
Cc1ccccc1C(C(=O)NC(C)(C)C)N(C(=O)Cc1cccs1)c1cccc(F)c1 (stereo not drawn),-14.4%,
Cc1ccccc1C(C(=O)NC1CCCCC1)N(C(=O)c1ccccn1)c1cccc(F)c1 (stereo not drawn),,11.8 µM (active)
O=C(NC1CCCC1)C(c1ccccc1)N(C(=O)Cc1cccs1)c1cccc(F)c1 (stereo not drawn),-5.77% [at 50 µM],
COc1cccc(N(C(=O)Cc2cccs2)C(C(=O)NC2CCCC2)c2ccccc2)c1 (stereo not drawn),-9% [at 50 µM],
Cc1ccccc1C(C(=O)NC1CCCCC1)N(C(=O)Cc1cccs1)c1cccc(F)c1 (stereo not drawn),-21.8% [at 10.3 µM],
Cc1ccccc1C(C(=O)NC1CCCC1)N(C(=O)Cc1cccs1)c1cccc(F)c1 (stereo not drawn),6.51%,
Cc1nc(C)c(C(=O)N(c2cccc(F)c2)C(C(=O)NC2CCCCC2)c2ccccc2)s1 (stereo not drawn),-12.4%,
Cc1ccccc1C(C(=O)NC1CCCC1)N(C(=O)Cc1cccs1)c1ccccc1F (stereo not drawn),-40% [at 50 µM],
